# aSyn UTR act: Activators via SNCA 5'UTR binding, MLPCN. alpha-synuclein 5'UTR reporter, activators screen. activity score, % (tested at 7.5 µM), hits read low. 300,000 tested, 7.1% active; in the data active = activity score below about -60%
# Numbers stand for hits; i = inactive. The list is a sample of the results.
SMILES,aSyn UTR act
CC1CN(C(=O)c2cccc(COc3ccccc3Cl)c2)CC(C)O1 (configuration not stated),-145
COCCNC(=S)Nc1ccc(N2CCCCC2)cc1,-173
CCCS(=O)(=O)c1nc(S(=O)(=O)c2ccc(C)cc2)c(N2CCC(C(N)=O)CC2)s1,-75
CCC(=O)N1CCN(c2ccc(NC(=O)c3ccco3)cc2)CC1,-94
COc1ccc(C(=O)C[n+]2cn(C(F)F)c3ccccc32)c(F)c1,-116.9
CCN1C(=O)/C(=C\N2CCCCCC2)SC1=S,-112
O=C(COC(=O)Cn1cnc2ccccc21)Nc1ccc2c(c1)C(=O)c1ccccc1C2=O,-153
S=C(NCCN1CCOCC1)Nc1ccc(-c2nc3ccccc3[nH]2)cc1,-129
O=C(Nc1cccc(-c2cn3ccccc3n2)c1)c1ccccc1,-64
CC(=Nc1ccccc1O)c1sc2ccccc2c1O,-93.1
CC(C)(C)c1ccc(C(=O)NC(=S)N2CCOCC2)cc1,-101.9
Fc1cc(F)c2nc(Nc3nc4cc5c(cc4s3)OCO5)sc2c1,-176
Cc1oc(C(C)(C)C)cc1C(=O)Nc1ccc2c(c1)OCO2,-87.0
NC(=O)c1cc(Cc2ccccc2)sc1NC(=O)c1ccco1,-215
Cc1ocnc1C(=O)Nc1ccc(Cl)cc1,-167
O=C(O)C1CC(=O)N(c2ccc(OCc3ccccc3)cc2)C1 (configuration not stated),-66
COC(=O)c1c(NC(=O)c2ccccc2[N+](=O)[O-])sc2c1CC(C)(C)NC2(C)C,-70
O=C(NC1CCCC1)c1cc(-c2ccc(F)cc2)on1,-322.3
O=C(CSc1nnnn1-c1ccccc1)c1ccco1,-63
Cc1cc(C(=O)N/N=C/c2cccs2)n[nH]1,-83
N/C(=N\OC(=O)C1CCCCC1)c1ccc(Cl)cc1,-138.3
Cc1ccc(NC(=O)c2c(C)nc3ccccn23)cc1C,-152.1
c1ccc(-c2ccc(-c3ccncn3)cc2)cc1,-78
CSc1nc(Oc2ccc3ccccc3c2)c2sccc2n1,i
O=C(Nc1ccc(-c2nc3ccccc3[nH]2)cc1)c1ccc2c(c1)OCO2,-102
SMILES,aSyn UTR act
CCc1ccc2nc(/N=C(\N)NC(=O)c3ccccc3)nc(C)c2c1,-120
CC(C)(C)NC(=O)CSc1nc(-c2ccc(F)cc2)cs1,-181
CN(C)c1ccc(/C=C2\SC(=O)N(CCc3nnc(N)s3)C2=O)cc1,i
COCC1CCCN(C(=O)c2cc(COc3ccc(C(C)=O)cc3)on2)C1 (configuration not stated),-149
Nc1cc(N)nc(SCc2ccccc2)n1,-110.3
Cn1c(CCNC(=O)c2cccs2)nnc1SCC(=O)Nc1nc(-c2ccccc2)cs1,-72.7
Cc1c(C(C)(C)C)sc(=NC(=O)c2ccccc2O)n1C,-125
CCCCOC(=O)Nc1nc2ccc(OC)cc2s1,-103
COc1c(C)cccc1C(=O)Nc1ccc(CN2CCCCC2)cc1,-101
c1ccc(Nc2ncnc3c2oc2ccccc23)cc1,-139
CCOC(=O)c1cccc(NC(=O)/C=C/c2ccc3c(c2)OCO3)c1,i
O=Cc1s/c(=N\S(=O)(=O)c2ccccc2)n(CCCCl)c1Cl,i
Cc1ccc2c(COC(=O)c3n[nH]c4ccccc34)cc(=O)oc2c1,-172
CCCC(=O)Nc1ccc(C#Cc2ccccc2)cc1,-68
COC(=O)c1c(NC(=O)c2ccc(OC(C)C)cc2)sc2c1CC(C)(C)NC2(C)C,i
CCCn1nc2cc(C(=O)NCCc3cccs3)ccc2c1OCC,-76
O=C(COc1ccc(Cl)cc1)Nc1cccc(-c2ccc(N3CCOCC3)nn2)c1,-71
CCN1Cc2c(/C=C/c3ccccc3)nc3ccc(OC)cc3c2N(c2cccc(Cl)c2)C1,-66
C=CCNc1oc(/C=C/c2ccccc2)nc1C#N,-152
O=C(N/N=C/c1cc2c(cc1[N+](=O)[O-])OCO2)c1ccccn1,-81
CS(=O)(=O)c1ccccc1C(=O)Nc1ccc(-c2nc3ccccc3[nH]2)cc1,-156
Cc1nc(N2CCN(C(=O)c3ccco3)CC2)nc2c1C(=O)CCC2,-121
COc1cc(NC(=O)CC(C)C)ccc1NC(=O)c1ccco1,-119
Cc1cccc(C(=O)Nc2nnc(SCC(=O)NC3CC3)s2)c1,-66
CCC1CCCCN1C(=O)CCCOc1ccccc1 (configuration not stated),-113
SMILES,aSyn UTR act
Cc1nc2c(sc3nc4c(cc32)COC(C)(C)C4)c(=O)n1Cc1ccccc1,-108.8
Cc1cnc(NC(=O)CSc2ccccc2)s1,-108
Cc1cc(C)nc(Nc2nc3ccccc3[nH]2)n1,-109
CCOCCCNC(=O)c1ccc(Br)cc1,-84.1
COC(=O)c1c(-c2ccc(F)cc2)csc1NC(=O)C1CCCO1 (configuration not stated),-85
O=C(COc1cccc2cccnc12)Nc1ccccc1,-174
CCCNC(=O)c1ccc2c(=O)c(O)c(-c3cccc(Br)c3)[nH]c2c1,i
N/C(=N\OC(=O)c1ccccc1Cl)c1ccccn1,i
CCOC(=O)CSC1=NC(=O)/C(=C/c2ccc(Br)cc2)S1,-62
COc1cc(/C=C2\SC(=S)N(CCC(=O)N3CCCCC3)C2=O)cc(OC)c1OC,-95
O=P(O)(O)c1ccccc1OCCOCCOCCOCCOc1ccccc1P(=O)(O)O,-130
Cc1onc(-c2ccccc2)c1C(=O)O/N=C(\N)c1ccc([N+](=O)[O-])o1,-136.0
